Results as given in PubChem BioAssay (Tox21).
Records with an inconclusive call do not appear. Entries that show only a call come without a potency. More than one record can exist for a structure, and the calls need not agree. Activity calls are given as the source filed them. The call rests on the fitted dose curve; in most records, active means well fitted inhibition curve with a large enough effect in the signal ratio in the repeat runs (not every such curve was filed as active); inconclusive means weak or mixed curves; inactive means flat fitted curve, though single readings scatter; the % refers to the signal ratio.
Potency means the concentration at half of the fitted maximal effect.

These compounds were tested against Progesterone receptor (Homo sapiens) (UniProt P06401) (assay: qHTS assay to identify small molecule antagonists of the progesterone receptor (PR) signaling pathway (AID 1346795)). Conditions: PR-UAS-bla HEK293T, beta-lactamase FRET ratio, 16 h; series mostly up to 92.4 µM; activity change, negative = inhibition: at the top concentration.
Sequence of Progesterone receptor (Homo sapiens) (P06401 whole entry, looked up): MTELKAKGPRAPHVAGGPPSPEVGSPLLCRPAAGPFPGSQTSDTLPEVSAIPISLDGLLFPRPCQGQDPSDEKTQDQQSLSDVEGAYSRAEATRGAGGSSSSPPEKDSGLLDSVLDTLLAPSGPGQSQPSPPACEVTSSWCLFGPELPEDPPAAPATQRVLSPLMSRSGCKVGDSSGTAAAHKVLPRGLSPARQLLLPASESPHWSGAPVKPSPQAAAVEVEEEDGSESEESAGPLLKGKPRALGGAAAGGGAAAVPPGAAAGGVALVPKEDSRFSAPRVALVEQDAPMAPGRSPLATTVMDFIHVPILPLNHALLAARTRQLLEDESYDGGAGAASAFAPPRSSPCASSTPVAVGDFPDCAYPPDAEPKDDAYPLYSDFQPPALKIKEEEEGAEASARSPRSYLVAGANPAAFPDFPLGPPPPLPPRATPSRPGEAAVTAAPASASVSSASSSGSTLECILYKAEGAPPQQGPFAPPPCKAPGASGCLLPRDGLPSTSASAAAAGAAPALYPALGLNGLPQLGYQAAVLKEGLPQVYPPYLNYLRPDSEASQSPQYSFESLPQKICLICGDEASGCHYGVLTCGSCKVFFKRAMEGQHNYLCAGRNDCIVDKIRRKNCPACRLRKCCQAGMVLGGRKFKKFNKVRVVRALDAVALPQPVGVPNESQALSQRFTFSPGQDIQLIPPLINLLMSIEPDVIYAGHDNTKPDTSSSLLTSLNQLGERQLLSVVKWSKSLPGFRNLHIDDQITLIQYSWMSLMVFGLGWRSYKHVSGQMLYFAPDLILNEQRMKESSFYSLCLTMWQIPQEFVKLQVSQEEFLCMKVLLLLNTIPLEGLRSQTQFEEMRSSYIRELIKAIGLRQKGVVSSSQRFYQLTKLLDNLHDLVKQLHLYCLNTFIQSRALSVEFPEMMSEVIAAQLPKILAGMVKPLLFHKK
Text: National Center for Advancing Translational Sciences [NCATS]
NIH Chemical Genomics Center [NCGC]
U.S. Environmental Protection Agency [EPA]
National Institutes of Environmental Health Sciences [NIEHS]
National Toxicology Program [NTP]
U.S. Food and Drug Administration [FDA]
Progesterone receptor (PR), a nuclear hormone receptor, plays an important role in development, metabolic homeostasis and reproduction. […] Endocrine disrupting chemicals (EDCs) and their interactions with steroid hormone receptors like PR causes disruption of normal endocrine function. To identify the compounds that inhibit PR signaling, a PR-UAS-bla GripTite cell line i.e. PR-UAS-bla HEK293T (Invitrogen, Carlsbad, CA, USA) containing a beta-lactamase reporter gene under the control of an Upstream Activator Sequence (UAS) was used to screen Tox21 10K compound library.
Tox21 Assay Protocol Summary:
PR-UAS-bla HEK293T cells were dispensed at 3,000 cells/4 uL of assay medium containing 2% charcoal stripped FBS per well into black wall/clear-bottom 1536-well plates using a Multidrop Combi (ThermoFisher Scientific, Waltham, MA) dispenser. After the assay plates were incubated at a 37C and 5% CO2 for 6 hr, 23 nL of compounds dissolved in DMSO, positive controls or DMSO only was transferred to the assay plate by a Pintool station (Kalypsys, San Diego, CA), followed by addition of 1 uL (1nM as final concentration) of Promegestone (R5020) in assay medium using a BioRAPTR FRD (Flying Reagent Dispenser, Aurora Discovery, San Diego, CA). The plates were incubated at 37C and 5% CO2 for 16 hr. Then 1 uL of LiveBLAzer B/G FRET substrate was added using a FRD. After the plates were incubated at room temperature for 2 hours, fluorescence intensity was measured by an Envision plate reader (PerkinElmer, Shelton, CT).
With `CC(C)(C)C(=O)C1C(=O)c2ccccc2C1=O` the “activity change, negative = inhibition” value was -17.2% (inactive).
In the case of `Nc1c(S(=O)(=O)O)cc(Br)c2c1C(=O)c1ccccc1C2=O`, the “activity change, negative = inhibition” value was 5.14% [at 42.5 µM] (inactive).
For `CS(=O)(=O)Nc1ccc([N+](=O)[O-])cc1Oc1ccccc1`, the “activity change, negative = inhibition” value was -19.3% [at 42.5 µM] (inactive).
With `CCCCC(CC)C(=O)OCCOCCOCCOC(=O)C(CC)CCCC` (stereo not given) the Potency was “inactive”.
For `CCCCC(CC)COC(C)=O` (stereo not given), the Potency was “inactive”.
In the case of `CCCCC(CC)COC(=O)CCCCCCCC(=O)OCC(CC)CCCC` (stereo not given), the Potency was 8.63 µM (active) and inactive.
`c1ccc2[nH]cnc2c1` was tested, and the “activity change, negative = inhibition” value was 4.26% (inactive).
For `CNC[C@H](O)[C@@H](O)[C@H](O)[C@H](O)CO`, the Potency was “inactive”.
For `Nc1nc2ncc(CNc3ccc(C(=O)N[C@@H](CCC(=O)O)C(=O)O)cc3)nc2c(=O)[nH]1`, the Potency was “inactive”.
In the case of `CCCCCCC(C)(C)S`, the Potency was “inactive”.
With `OC[C@@H](O)[C@H](O)[C@H](O)[C@@H](O)CO` the “activity change, negative = inhibition” value was -9.79% [at 42.5 µM] (inactive).
`CC(C)NCC(O)COc1cccc2ccccc12` (stereo not given) was tested, and the “activity change, negative = inhibition” value was -18.7% (inactive).
With `Nc1cc(-c2ccncc2)c[nH]c1=O` the Potency was “inactive”.
In the case of `CCOC(=O)C1OC1c1ccccc1` (stereo not given), the Potency was “inactive”.
In the case of `C=C(C)C(=O)OCCC[Si](OC)(OC)OC`, the “activity change, negative = inhibition” value was 0.812% (inactive).
With `COCC(=O)O` the “activity change, negative = inhibition” value was 1.82% (inactive).
With `CCc1ccc(O)cc1` the Potency was “inactive”.
`CCCCCC/C=C/CCCCCCCC(=O)O` was tested, and the Potency was “inactive”.
`O=C(O)c1cc(-c2ccccc2)nc2ccccc12` was tested, and the Potency was “inactive”.
`CC(C)(N=C=O)c1cccc(C(C)(C)N=C=O)c1` was tested, and the “activity change, negative = inhibition” value was 9.13% (inactive).
For `CCc1ccccc1O`, the “activity change, negative = inhibition” value was -0.439% (inactive).
With `Cn1c([N+](=O)[O-])cnc1COC(N)=O` the Potency was “inactive”.
In the case of `O=[N+]([O-])C(CO)(CO)CO`, the Potency was “inactive”.
In the case of `CCCCOCCOCCOC(=O)CCCCC(=O)OCCOCCOCCCC`, the Potency was “inactive”.
In the case of `CCC(C)C=O` (stereo not given), the “activity change, negative = inhibition” value was 0.604% (inactive).
In the case of `CCCCCCCCCCC=CC1CC(=O)OC1=O` (stereo not given), the Potency was “inactive”.
With `c1ccc2ccccc2c1` the Potency was “inactive”.
`NC(=O)NNc1ccccc1` was tested, and the Potency was “inactive”.
`O=c1c(-c2ccc(O)cc2)coc2cc(O)ccc12` was tested, and the “activity change, negative = inhibition” value was -24.5% (inactive).
`O=C(Oc1ccccc1)c1ccc(O)cc1` was tested, and the Potency was 61.1 µM (active).
`CS(=O)(=O)c1ccc([C@@H](O)[C@@H](CO)NC(=O)C(Cl)Cl)cc1` was tested, and the Potency was “inactive”.
With `COCC(C)O` (stereo not given) the Potency was “inactive”.
In the case of `NCc1cccc(CN)c1`, the Potency was “inactive”.
In the case of `OCC1CCCO1` (stereo not given), the Potency was “inactive”.
With `CC1=CC[C@H]2C[C@@H]1C2(C)C` the “activity change, negative = inhibition” value was -5.59% (inactive).
For `CCCCNC(N)=O`, the “activity change, negative = inhibition” value was 10.6% (inactive).
In the case of `CCCCC/C=C\C/C=C\CCCCCCCC(=O)OC`, the “activity change, negative = inhibition” value was 2.24% (inactive).
`C=C(C)C(=O)OCCCCCC` was tested, and the Potency was “inactive”.
With `CC[Si](OC(C)=O)(OC(C)=O)OC(C)=O` the Potency was “inactive”.
With `C=C(C#N)C(=O)OCC` the “activity change, negative = inhibition” value was 6.16% (inactive).
